Sampled rows, rich in hits. Any-hit rate of the full collection: about 19%.
SARS PLP yeast = SARS-CoV PLP inhibition in yeast | S. cerevisiae expressing SARS-CoV PLpro, growth rescue | Potency, µM (titrated, usually from 32.9 µM), for the others: top-dose activity, positive = growth rescue, hits mostly activators | hit rate 0.19% among 330,000; calls by dose curve; also: potency is read from the fitted curve at half-maximal effect; 0% is about no effect; nearly all actives have a fitted effect of over 55% in size
Pf growth 96h = inhibits malaria parasite growth, 96 h; P. falciparum luciferase reporter growth, 96 h; Potency, µM (series often up to 28.7 µM), for the others: at the highest dose activity change, negative = inhibition, usual class: inhibitors; hit rate 6.9% among 320,000; also: potency is read from the fitted curve at half-maximal effect; % is scaled to controls: 0 for no effect and ±100 for the full control effect
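Luminescence readout: decreased luciferase signal marks inhibited growth of reporter-expressing P. falciparum in infected red cells (2% hematocrit, 0.05% parasitemia final), exposed to compound two generations (96 h, 37 C, 5% CO2).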
Pf growth 48h = inhibits P. falciparum growth in the first generation, 48 h; P. falciparum luciferase growth in erythrocytes, 48 h; Potency, µM (series often up to 28.7 µM), inactives show at the top dose activity change, negative = inhibition, most hits filed as inhibitors; hit rate 5.9% among 310,000; AID 504832; also: potency is read from the fitted curve at half-maximal effect; % is scaled to controls: 0 for no effect and ±100 for the full control effect
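First compound was added to culture medium, then infected red cells at 0.1% parasitemia and 2% hematocrit (final). After incubation at 37 C under 5% CO2, luciferase detection reagent was dispensed and light output recorded.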
Shiga toxin inh = inhibitors of Shiga toxin in Vero cells | inhibition, % at 38.7 µM | hit rate 9.2% among 290,000 | AID 2315 | Vero cells, Shiga toxin protein synthesis inhibition reporter; in the data active = inhibition mostly above about 28%, no sharp cut-off; inactive = mostly below about 43%; also: 0% is about no effect
Cycloheximide cs = counter-screen for Shiga toxin inhibitors: cycloheximide protein synthesis inhibition; cell reporter, cycloheximide protein synthesis inhibition counterscreen; max response, %; hit rate 12% among 300,000; in the data active = max response mostly above about 13%, no sharp cut-off; inactive = mostly below about 14%; also: read at 38.3 µM for the half of the compounds with a filed dose; 0% is about no effect
AMA1-RON2 inh = AMA1-RON2 (P. falciparum) interaction inhibition | AlphaScreen AMA1-biotinylated RON2 peptide binding | Potency, µM (titrated, usually from 58.2 µM), for inactives: at the highest dose activity change, negative = inhibition, most hits filed as inhibitors | hit rate 0.2% among 360,000;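 also: potency is read from the fitted curve at half-maximal effect; 0% = vehicle wells and -100% = peptide control; nearly all actives have a fitted effect of over 45% in size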
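AMA1 (3D7) with his tag at 25 nM final met compounds first, then biotinylated RON2 peptide at 25 nM; detection used donor plus acceptor beads, 10 µg/mL apiece, read by AlphaScreen after 30 min at room temperature.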
Starred values were filed as active, the others as inactive; u = inconclusive; x = no result shown; + = active, no number; [ ] = another dose, or the depositor's remark. Unless noted, calls follow the shape of the dose curve; as a rule, active = well fitted curve in the direction sought with a large enough effect; inconclusive = small, poorly fitted or top-dose-only effect, or another doubt; inactive = no such curve, though single readings can be large; an effect the other way counts as inactive or inconclusive.

SMILES | SARS PLP yeast | Pf growth 96h | Pf growth 48h | Shiga toxin inh | Cycloheximide cs | AMA1-RON2 inh
CC1CC(C)CN(CCCNC(=O)C2CCCN(S(=O)(=O)N3CC(C)CC(C)C3)C2)C1 (stereo not drawn) | 0% | 13% | 1% | -10 | 9 | 5%
CC(=O)Nc1nc(C)c(C(C)=O)s1 | 4% | 61% | x | -14 | -1 | 0%
O=C(O)C(c1ccccc1)C(O)c1ccc2c(c1)OCO2 (stereo not drawn) | x | x | x | x | x | -3%
COc1ccc(C(=O)/C(=C\c2ccco2)N2C=CC=CC2=C(C#N)C#N)cc1 | -5% | u | u | -5 | -1 | -5%
Cc1ccnc(NC(=O)CNC(=O)c2ccc3c(c2)OCO3)c1 | 3% | 65% | 45% | 45* | 26* | -5%
Cc1cc(NC(=O)CSc2ccc(-c3ccc(F)cc3)nn2)no1 | -3% | u | 8% | 15 | -2 | -1%
O=C(NC(=S)N1CCN(c2ccccc2)CC1)c1ccccc1 | 12% | 4.7µM* | 10µM* | 2 | 8 | x
C[C@H](CO)N1C[C@H](C)[C@@H](CN(C)S(=O)(=O)c2ccc(F)cc2)Oc2c(NS(=O)(=O)c3ccc(F)cc3)cccc2C1=O | 3% | x | x | x | x | -3%
N=C(SC1CC(=O)N(c2ccc(F)cc2)C1=O)N1N=C(c2ccccc2)CC1c1ccccc1 (stereo not drawn) | -2% | 33% | 2.1µM* | 4 | -2 | -8%
Cc1c(-c2ccccc2)nc2ccccc2c1C(=O)Nc1ccncc1 | -1% | 0.33µM* | 1.7µM* | -14 | -4 | -6%
N=c1n(CC(=O)c2ccc([N+](=O)[O-])cc2)c2ccccc2n1Cc1ccccc1 | -15% | u | 8.3µM* | 16 | 0 | 1%
COc1ccc(OC)c(CN2CCN(C(=O)c3ccc(S(=O)(=O)Nc4ccccc4F)cc3)CC2)c1 | -3% | u | u | x | x | -4%
CCOC(=O)c1ccc2c(c1)nc(COc1ccc(OC)cc1)n2CC | 0% | 9.3µM* | x | -12 | -4 | 5%
Cc1cc(C)c2oc(C(=O)Nc3ccc(S(=O)(=O)N4CCC(C)CC4)cc3)cc(=O)c2c1 | 1% | -4% | 4% | -5 | -2 | 5%
CN(C)C(CNC(=O)c1ccc(Cl)c(S(=O)(=O)N2CCCCCC2)c1)c1ccccc1 (stereo not drawn) | -2% | u | 5.2µM* | x | x | -7%
COc1ccccc1CC(=O)Nc1ccc(C(=O)N2CCCCC2)cc1 | -2% | -23% | 31% | 19 | 2 | -3%
O=C(NCC1COc2ccccc2O1)c1ccco1 (stereo not drawn) | 4% | u | 3% | -4 | 1 | 17%
CC(=O)Nc1ccc(/C(C)=N/NS(=O)(=O)c2ccccc2)cc1 | -3% | 46% | 23% | 7 | 23* | 16%
N/C(=N\OC(=O)CCC1CCCC1)c1ccccc1 | 1% | -35%[1.15 µM] | 39% | 59 | 20* | 25%
COc1ccc(OC)c(NC(=O)c2ccc(CN(c3cc(Cl)ccc3C)S(=O)(=O)c3ccccc3)cc2)c1 | -1% | u | 1.5µM* | -1 | -2 | 0%
O=c1cc(CN2CCN(Cc3ccc(F)cc3)C(CCO)C2)[nH]c2ccccc12 (stereo not drawn) | -5% | u | -2% | x | -2 | -10%
Cc1nn(-c2cccc(Cl)c2)nc1C(=O)O | -5% | -1% | 69% | 21 | 9 | -14%
COc1ccccc1NC(=O)N[C@@H](Cc1c[nH]c2ccccc12)C(=O)NN | 0% | u | u | 2 | -2 | 26%
CC1CCN(C(=O)c2nc[nH]c2C(=O)N2CCc3ccccc3C2)CC1 | 6% | 53% | 37% | x | x | 0%
CCOc1ccc(OCc2ccc(C(=O)NCc3cccnc3)o2)cc1 | -1% | u | 0% | -4 | 14 | -1%
SMILES | SARS PLP yeast | Pf growth 96h | Pf growth 48h | Shiga toxin inh | Cycloheximide cs | AMA1-RON2 inh
Cc1ccnc(NC(=O)CCC(=O)N(CC(=O)NCCc2ccccc2)c2ccccc2F)c1 | 0% | -4% | -6% | -7 | -12 | 8%
O=[N+]([O-])c1cc(Cl)ccc1-c1nc(-c2ccccc2)no1 | 13% | -4% | 245% | 62* | 58* | u
CCCCCC(=O)N1CCN(c2ccc(C(C)=O)cc2F)CC1 | -25% | 7.4µM* | 8% | -3 | 6 | 0%
O=C(CC1NCCc2ccccc21)Nc1ccccc1Cl (stereo not drawn) | 1% | -3% | 9% | 39 | 26* | 1%
O=C(Nc1ccc(Oc2ccccc2)cc1)C1CC1 | -5% | -41%[1.15 µM] | -23% | 71* | 21 | 9%
CC12CCC=CC1=C(C=O)C1C2CCC2(C)C(O)CCC12 (stereo not drawn) | x | x | x | x | x | 11%
C/C(CC(=O)NC1CCCC1)=N\NC(=O)Cc1cccs1 | -7% | 39% | 1% | 20 | 15* | 37%
CC(=O)Nc1ccc(NC(=O)Nc2ccccc2)cc1 | 2% | 103% | 98% | 64* | 25* | -5%
Nc1c(C(=O)NCCN2CCOCC2)c2nc3ccccc3nc2n1CCc1ccccc1F | 0% | 13µM* | u | -12 | -3 | 46%
CN(c1ccccc1)S(=O)(=O)c1cccc(NC(=O)CCNC(=O)c2ccccc2)c1 | 0% | u | 9.3µM* | x | x | -9%
C/C(=N\NC(=O)COc1ccccc1)c1cccs1 | -15% | 29% | 80% | 70* | 54* | 11%
N#Cc1ccccc1S(=O)(=O)N1CCN(C(=O)[C@@H]2CCCN2C(=O)c2cccs2)CC1 | -7% | u | u | x | x | -2%
OCc1ccc(O)c2ncccc12 | 5% | u | 9.3µM* | -3 | -2 | u
CS(=O)(=O)N1CCN(c2nc(-c3ccc(F)cc3)cs2)CC1 | -9% | 6% | 33% | -4 | -2 | -5%
O=S(Cc1ccccc1)CC(O)(c1ccc(Cl)cc1)c1ccc(Cl)cc1 (stereo not drawn) | -39% | u | u | -6 | 12 | -5%
Cc1ccc(N(C(=O)CS(=O)CC(=O)Nc2ccc(F)cc2)C(C(=O)NC2CCCCC2)c2ccco2)cc1 (stereo not drawn) | 18% | -30% | u | 12 | 3 | 8%
O=C1NC[C@H](CCCCN2CCN(Cc3ccccc3)C(=O)C2=O)N(CC2CCCCC2)C1=O | x | x | x | x | x | 1%
CCCCCCn1c(O)c(C=NC2CCCCC2N)c(=O)[nH]c1=O (stereo not drawn) | -2% | 6.6µM* | 8% | -6 | 0 | 76%
CCN(CC)S(=O)(=O)c1ccc(NC(=O)C2c3ccccc3Oc3ccccc32)cc1 | 4% | u | u | -12 | 0 | 6%
COc1ccc(N(C)C(=O)c2ccc3snnc3c2)cc1 | 9% | 10µM* | 0% | 21 | 5 | -9%
Cc1nc(-c2ccccn2)sc1C(=O)Nc1ccc(F)cc1F | 3% | u | 5% | 59* | 31* | 6%
Cc1ccc(C)c(S(=O)(=O)N2CCCOC2CNC(=O)C(=O)NCCC2=CCCCC2)c1 (stereo not drawn) | 2% | -23% | -29% | 17 | -2 | -1%
O=C(C1CCN(S(=O)(=O)N2CCC3(CC2)OCCO3)CC1)N1CCc2ccccc2C1 | 3% | 5.2µM* | x | -10 | -2 | -10%
CC(=O)C(Cc1ccccc1)NC(=O)CCl (stereo not drawn) | 1% | -25% | u | -6 | -6 | 4%
CCCSc1nsc(NC(=O)Nc2ccc(F)cc2F)n1 | -3% | u | u | 36* | 23* | 0%
COC(=O)c1cn(-c2nc(C)c3c(n2)CCC3)nn1 | -1% | -37%[5.75 µM] | 17% | 36 | 16 | -14%
COc1cc(CN(C)Cc2ccccc2)cc(OC)c1O | 6% | x | 1% | -13 | -1 | 57%
CN1CCN(c2ccc(S(=O)(=O)N3CCCCC3)cc2NC(=O)/C=C/c2ccc(OC(F)F)cc2)CC1 | -1% | 7.4µM* | 9.3µM* | x | x | u
Cc1cc(C(=O)Nc2ccc3c(c2)OCCO3)c(C)o1 | -7% | x | 150% | 68* | 28* | -9%

Screening data (PubChem BioAssay)
